# Reference: PubChem BioAssay
# Calls of active or inactive are those of the source.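 Rule for the calls, unless noted: active = inhibition at or above 50% at 10 µM; inactive = inhibition below 50%.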
# Legend:
# [1] = inhibitors of TNFa-induced NFkB p65 translocation, primary screen, imaging, HUVEC, MLSMR starter and 10KST1 sets (AID 438;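 active = inhibition above 20% together with a positive visual image hit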;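 note: compound added about 3h40 before a 20 min TNFalpha stimulation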;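 for inhibition: signal is the nuclear over cytoplasmic p65 intensity ratio per well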); conditions: HUVEC TNFa-induced p65 nuclear translocation; cell count: measured here: nuclei count (cytotoxicity indicator), at 2.08 µM; inhibition: at 2 µM, stronger effect = higher value, 0% TNFa-plus-vehicle, 100% no-TNFa wells
# [2] = reduction of polyQ htt aggregates in cells – imaging, exon1htt(103Q)mCFP cells, high-content imaging, primary screen (AID 483;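 active = visual image review flags a hit and inhibition of aggregation exceeds 20%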;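 note: compound exposure lasted 3 days before fixation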;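 for nuclei count: percent of the per-plate median nuclei count of sample wells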); conditions: exon1htt(103Q)mCFP cell line, aggregate imaging, at 2 µM; inhibition of aggregation: stronger effect = higher value; nuclei count: measured here: cell count, toxicity
# [3] = endothelial E-selectin expression blockers – imaging, HUVEC, immunofluorescence, MLSMR starter and 10KST1 sets, primary screen (AID 487;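 active = visually confirmed hit in the image check and inhibition above 20%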;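 for inhibition: signal is fraction of cell area covered by stained E-selectin grains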;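 for nuclei count: 100% = median nuclei count of all wells on the same plate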); conditions: HUVEC TNFalpha-induced E-selectin immunofluorescence imaging, at 2 µM; inhibition: stronger effect = higher value; nuclei count: measured here: cell number, toxicity
# [4] = molecular target: Voltage-gated potassium channel subunit beta-2 (Rattus norvegicus) (UniProt P62483); assay: inhibitors of rat Kvbeta2 reductase activity – biochemical, NADPH fluorescence, primary screen (AID 622;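 active = fluorescence slope higher than the sample average by over 3 SD, cut at about -0.22 in these data, passing the limit was not always enough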;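 note: slope of raw intensity against log time taken from 70 to 1610 s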); conditions: recombinant KvBeta, 4-cyanobenzaldehyde reduction, at 10 µM, stronger effect = higher value
# [5] = molecular target: Voltage-gated potassium channel subunit beta-2 (Rattus norvegicus) (UniProt P62483); assay: enhancers of rat Kvbeta2 NADPH turnover – biochemical, NADPH fluorescence, primary screen (AID 623;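 active = NADPH fluorescence slope more negative than the mean of all samples by about 3 SD, 99.7% confidence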;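 note: fluorescence intensity change per second fitted from 20 to 320 s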); conditions: Recombinant KvBeta, NADPH fluorescence decrease slope, 10 min; at 10 µM; stronger effect = lower value
# [6] = molecular target: Alpha-2C adrenergic receptor (Homo sapiens) (UniProt P18825); assay: compounds altering alpha2C-coupled GIRK flux – cell-based, HEK293 alpha2C/GIRK1/2, thallium flux, primary screen (AID 624;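 active = fluorescence slope after compound addition differing from the mean of all screened samples at 99.7% confidence, in either direction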;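 note: slope of fluorescence ratio to pre-addition baseline per second over 15 to 24 s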); conditions: thallium flux BTC fluorescence, at 10 µM, actives lie on both sides
# [7] = blockers of RIG-like receptor reporter activation – cell-based, Sendai virus stimulus, luciferase, 10K MLSCN set, TLR/RLR signaling modifier project, primary screen (AID 602276); conditions: HEK293 RL24 IRF3 luciferase reporter, at 10 µM, stronger effect = higher value;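 note: firefly luciferase from ISG56 promoter only with Renilla not read in this screen; 0% = Sendai virus plus DMSO and 100% = medium plus DMSO without virus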
# [8] = TLR3 IRF3 reporter activation blockers – cell-based, poly I:C stimulus, luciferase, 10K MLSCN set, primary screen (AID 602277;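 active = inhibition of the reporter signal at or above 50%; inactive = inhibition below 50%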); conditions: HEK293-TLR3 RL24 IRF3 luciferase reporter, at 10 µM, stronger effect = higher value
# Sequence of Alpha-2C adrenergic receptor (Homo sapiens) (P18825 whole entry, looked up): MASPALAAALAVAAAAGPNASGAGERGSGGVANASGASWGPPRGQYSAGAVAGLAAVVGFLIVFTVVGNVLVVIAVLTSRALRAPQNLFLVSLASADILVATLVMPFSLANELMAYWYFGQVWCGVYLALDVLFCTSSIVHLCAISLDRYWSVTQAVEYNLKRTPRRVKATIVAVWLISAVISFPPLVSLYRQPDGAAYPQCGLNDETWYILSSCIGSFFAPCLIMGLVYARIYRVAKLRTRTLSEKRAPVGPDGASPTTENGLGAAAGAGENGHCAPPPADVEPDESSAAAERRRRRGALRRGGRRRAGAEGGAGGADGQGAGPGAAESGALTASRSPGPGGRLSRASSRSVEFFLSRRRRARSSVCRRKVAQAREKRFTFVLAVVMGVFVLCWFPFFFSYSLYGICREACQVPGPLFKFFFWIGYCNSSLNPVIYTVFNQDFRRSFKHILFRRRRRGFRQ
# Sequence of Voltage-gated potassium channel subunit beta-2 (Rattus norvegicus) (P62483 whole entry, looked up): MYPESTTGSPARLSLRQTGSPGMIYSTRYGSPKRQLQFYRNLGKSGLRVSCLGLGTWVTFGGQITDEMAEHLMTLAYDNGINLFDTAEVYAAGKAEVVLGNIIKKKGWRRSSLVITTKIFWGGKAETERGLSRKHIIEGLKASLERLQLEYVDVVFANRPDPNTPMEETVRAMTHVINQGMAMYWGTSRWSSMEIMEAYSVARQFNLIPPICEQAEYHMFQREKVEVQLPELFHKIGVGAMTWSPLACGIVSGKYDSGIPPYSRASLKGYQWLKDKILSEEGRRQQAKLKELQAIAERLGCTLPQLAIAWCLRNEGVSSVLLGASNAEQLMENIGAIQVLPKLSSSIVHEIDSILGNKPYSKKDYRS
compound,measurement,setting,value
COC(=O)c1ccc(NC(=O)C(C)N2C(=O)c3ccccc3C2=O)cc1 (centres undefined),cell count,[1],593
same,inhibition,[1],-1.8% (inactive)
same,inhibition of aggregation,[2],-7.5% (inactive)
same,nuclei count,[2],103%
same,inhibition,[3],-39.9% (inactive)
same,nuclei count,[3],108%
same,fluorescence slope,[4],-0.614 (inactive)
same,NADPH fluorescence slope,[5],5.9e-06 (inactive)
same,slope,[6],0.0058 (inactive)
same,inhibition,[7],-2.42% (inactive)
same,inhibition,[8],3.26% (inactive)
Cc1cnc(C(=O)Nc2nnc(C(C)C)s2)cn1,cell count,[1],569
same,inhibition,[1],-8.8% (inactive)
same,inhibition of aggregation,[2],10.8% (inactive)
same,nuclei count,[2],107%
same,inhibition,[3],-28.6% (inactive)
same,nuclei count,[3],118%
same,fluorescence slope,[4],-0.5 (inactive)
same,NADPH fluorescence slope,[5],-3.3e-05 (inactive)
same,slope,[6],0.00641 (inactive)
same,inhibition,[7],-25.1% (inactive)
same,inhibition,[8],-89.5% (inactive)
Cn1c(SCc2c(F)cccc2Cl)nnc1-c1cccs1,cell count,[1],662
same,inhibition,[1],9.6% (inactive)
same,inhibition of aggregation,[2],-11.9% (inactive)
same,nuclei count,[2],25.4%
same,inhibition,[3],-9.9% (inactive)
same,nuclei count,[3],115%
same,fluorescence slope,[4],-0.445 (inactive)
same,NADPH fluorescence slope,[5],-2.8e-05 (inactive)
same,slope,[6],0.00484 (inactive)
same,inhibition,[7],-93.7% (inactive)
same,inhibition,[8],-167% (inactive)
CN1CCN(c2oc(COc3ccc(-c4ccccc4)cc3)nc2C#N)CC1,cell count,[1],3
same,inhibition,[1],117% (active)
same,inhibition of aggregation,[2],18.4% (inactive)
same,nuclei count,[2],98.4%
same,inhibition,[3],-35.9% (inactive)
same,nuclei count,[3],111%
same,fluorescence slope,[4],-0.425 (inactive)
same,NADPH fluorescence slope,[5],1e-05 (inactive)
same,slope,[6],0.00577 (inactive)
same,inhibition,[7],8.52% (inactive)
same,inhibition,[8],-19.8% (inactive)
O=C(Nc1nc(-c2cccs2)cs1)c1cccc(S(=O)(=O)N2CCCCC2)c1,cell count,[1],503
same,inhibition,[1],0% (inactive)
same,inhibition of aggregation,[2],-5.4% (inactive)
same,nuclei count,[2],110%
same,inhibition,[3],-108% (inactive)
same,nuclei count,[3],124%
same,fluorescence slope,[4],-0.479 (inactive)
same,NADPH fluorescence slope,[5],-2.5e-05 (inactive)
same,slope,[6],0.00684 (inactive)
same,inhibition,[7],6.17% (inactive)
same,inhibition,[8],-7.26% (inactive)
O=S(=O)(c1ccc2c(c1)OCCO2)N1CCN(Cc2ccc3c(c2)OCO3)CC1,cell count,[1],632
same,inhibition,[1],1.9% (inactive)
same,inhibition of aggregation,[2],0.7% (inactive)
same,nuclei count,[2],100%
same,inhibition,[3],-24.5% (inactive)
same,nuclei count,[3],113%
same,fluorescence slope,[4],-0.345 (inactive)
same,NADPH fluorescence slope,[5],-5.1e-05 (inactive)
same,slope,[6],0.00449 (inactive)
same,inhibition,[7],9.49% (inactive)
same,inhibition,[8],25.6% (inactive)
CCOc1cc(C(=O)N(C)Cc2cc3ccccc3[nH]c2=O)cc(OCC)c1OCC,cell count,[1],376
same,inhibition,[1],0.6% (inactive)
same,inhibition of aggregation,[2],22.5% (inactive)
same,nuclei count,[2],87.4%
same,inhibition,[3],-205% (inactive)
same,nuclei count,[3],196%
same,fluorescence slope,[4],-0.325 (inactive)
same,NADPH fluorescence slope,[5],-5e-05 (inactive)
same,slope,[6],0.00465 (inactive)
same,inhibition,[7],11.9% (inactive)
same,inhibition,[8],18.9% (inactive)
Cc1ccc(CSc2nc3c(c(=O)[nH]2)CCC3)cc1,cell count,[1],423
same,inhibition,[1],11.5% (inactive)
same,inhibition of aggregation,[2],-3.3% (inactive)
same,nuclei count,[2],103%
same,inhibition,[3],4.9% (inactive)
same,nuclei count,[3],103%
same,fluorescence slope,[4],-0.363 (inactive)
same,NADPH fluorescence slope,[5],-2.9e-05 (inactive)
same,slope,[6],0.00659 (inactive)
same,inhibition,[7],-0.266% (inactive)
same,inhibition,[8],8.89% (inactive)
CC1CCc2nn(CC(=O)NCc3ccc4c(c3)OCO4)cc2C1 (centres undefined),cell count,[1],673
same,inhibition,[1],-6.1% (inactive)
same,inhibition of aggregation,[2],1.1% (inactive)
same,nuclei count,[2],103%
same,inhibition,[3],-80.8% (inactive)
same,nuclei count,[3],124%
same,fluorescence slope,[4],-0.506 (inactive)
same,NADPH fluorescence slope,[5],-2.4e-05 (inactive)
same,slope,[6],0.00628 (inactive)
same,inhibition,[7],7.66% (inactive)
same,inhibition,[8],18% (inactive)
COC(=O)c1ccc2c(=O)n(CC3CCCO3)c(=S)[nH]c2c1 (centres undefined),cell count,[1],548
same,inhibition,[1],16% (inactive)
same,inhibition of aggregation,[2],-9.1% (inactive)
same,nuclei count,[2],92.8%
same,inhibition,[3],-137% (inactive)
same,nuclei count,[3],94.3%
same,fluorescence slope,[4],-0.478 (inactive)
same,NADPH fluorescence slope,[5],-2.8e-05 (inactive)
same,slope,[6],0.00617 (inactive)
same,inhibition,[7],14.9% (inactive)
same,inhibition,[8],12.3% (inactive)
O=S(=O)(c1ccc(-c2csc(-c3cccnc3)n2)cc1)N1CCCCC1,cell count,[1],372
same,inhibition,[1],-1.7% (inactive)
same,inhibition of aggregation,[2],-2% (inactive)
same,nuclei count,[2],102%
same,inhibition,[3],-30.5% (inactive)
same,nuclei count,[3],116%
same,fluorescence slope,[4],-0.604 (inactive)
same,NADPH fluorescence slope,[5],-9e-06 (inactive)
same,slope,[6],0.0051 (inactive)
same,inhibition,[7],-0.353% (inactive)
same,inhibition,[8],-37.2% (inactive)
CC(=O)Nc1ccc(NC(=O)Cn2cc3c(n2)CCC(C)C3)cc1 (centres undefined),cell count,[1],549
same,inhibition,[1],-6.3% (inactive)
same,inhibition of aggregation,[2],3.5% (inactive)
same,nuclei count,[2],95.1%
same,inhibition,[3],-58.6% (inactive)
same,nuclei count,[3],103%
same,fluorescence slope,[4],-0.284 (inactive)
same,NADPH fluorescence slope,[5],-4.3e-05 (inactive)
same,slope,[6],0.00496 (inactive)
same,inhibition,[7],16.6% (inactive)
same,inhibition,[8],23% (inactive)
CCC(C)NC(=O)c1cc(CC(C)C)on1 (centres undefined),cell count,[1],880
same,inhibition,[1],3.5% (inactive)
same,inhibition of aggregation,[2],21.8% (inactive)
same,nuclei count,[2],80.5%
same,inhibition,[3],-78.2% (inactive)
same,nuclei count,[3],127%
same,fluorescence slope,[4],-0.61 (inactive)
same,NADPH fluorescence slope,[5],-1.9e-05 (inactive)
same,slope,[6],0.00602 (inactive)
same,inhibition,[7],-59.4% (inactive)
same,inhibition,[8],-111% (inactive)
Cc1cc(NC(=O)COc2cccc(C)c2C)no1,cell count,[1],684
same,inhibition,[1],6.5% (inactive)
same,inhibition of aggregation,[2],-9.8% (inactive)
same,nuclei count,[2],104%
same,inhibition,[3],-16.6% (inactive)
same,nuclei count,[3],121%
same,fluorescence slope,[4],-0.549 (inactive)
same,NADPH fluorescence slope,[5],-2.5e-05 (inactive)
same,slope,[6],0.00696 (inactive)
same,inhibition,[7],-0.401% (inactive)
same,inhibition,[8],0.183% (inactive)
